According to PubChem BioAssay (NCI):
About 79,000 compounds went through this panel and 15% of them were active in at least one assay; those are over-represented in the sample as a whole. Active and inactive are the calls of the source. Cut-off read from the data, not from the text of the source: active = growth inhibition above about 70%; inactive = the rest.

Legend:
[1] = NCI Yeast Anticancer Drug Screen. Data for the rad50 strain (AID 155);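 note: 0% = growth of vehicle-only cultures of the same strain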; details: S. cerevisiae rad50 strain growth inhibition; at 50.0 µM; hits give high values
How it was run: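 Readout: growth inhibition relative to vehicle-treated cultures. Compound exposure was carried out in a genetically defined yeast strain deficient in DNA damage repair.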

[2] = NCI Yeast Anticancer Drug Screen. Data for the mec2-1 strain (AID 157); details: S. cerevisiae mec2-1 strain, at 50.0 µM, hits give high values
How it was run: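 Each compound was tested on mec2-1 yeast, a strain altered in DNA damage repair or cell cycle control. Growth inhibition is reported relative to vehicle.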

[3] = NCI Yeast Anticancer Drug Screen. Data for the sgs1 mgt1 strain (AID 161);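 note: 0% = growth of cultures given vehicle only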; details: S. cerevisiae sgs1 mgt1 strain, at 50.0 µM, hits give high values
How it was run: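 Genetically altered yeast, compound exposure, growth inhibition relative to vehicle.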

[4] = NCI Yeast Anticancer Drug Screen. Data for the cln2 rad14 strain (AID 165);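 note: 0% = growth equal to vehicle treated cultures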; details: S. cerevisiae cln2 rad14 strain, at 50.0 µM, hits give high values
How it was run: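 Test compounds were added to cln2 rad14 yeast cultures; inhibition of growth was then determined by comparison with vehicle treatment.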

[5] = NCI Yeast Anticancer Drug Screen. Data for the bub3 strain (AID 167); details: S. cerevisiae bub3 mutant strain, at 50.0 µM, hits give high values
How it was run: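 Readout: yeast growth inhibition, expressed relative to vehicle-only wells. The test organism is a mutant strain from a panel with lesions in DNA repair or checkpoint genes.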

[6] = NCI Yeast Anticancer Drug Screen. Data for the mlh1 rad18 strain (AID 175); details: S. cerevisiae mlh1 rad18 strain growth inhibition; at 50.0 µM; hits give high values
How it was run: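 Inhibition values reflect reduced growth of mutant yeast versus vehicle-treated controls following compound exposure; the mutations affect DNA damage repair.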

Measured: growth inhibition

CN(CCNC(=O)NC1CCCCC1)c1ccccc1
inactive: [1] 3.45% | [2] 0.75% | [3] 15.9% | [4] 2.85% | [5] 8.45% | [6] 35.4%

O=S1(=O)COc2ccccc2-c2ncncc21
inactive: [1] 10.2% | [2] -9.85% | [3] -2.35% | [4] 31.2% | [5] -2.6% | [6] -11.8%

CC(/C=C/C=C/C=C/C=C/C=C/C(O)=C1/C(=O)C(CCC(=O)O)N(C)C1=O)=C\C(C)C(OC1CC(O)C(O)C(C)O1)C(C)C (stereo unspecified)
inactive: [1] -11.6% | [2] -28.6% | [3] -1.7% | [4] 3.35% | [5] -10.1% | [6] -2.65%

COc1nn(C)c(=O)c2cccnc12
inactive: [1] -2.05% | [2] 7.6% | [3] -3.1% | [4] -6.25% | [5] 12.6% | [6] 1.2%

CCOc1ccc(Nc2nc(C)c(C(=O)CC(=O)C(=O)Nc3ccc(C(C)C)cc3C(C)C)s2)cc1
inactive: [1] -31.2% | [2] 10.1% | [3] 5.45% | [4] -14.8% | [5] -20% | [6] -38.4%

C(=C/c1ccc2c(c1)OCO2)/c1ccccc1
inactive: [1] -16.1% | [2] 10.3% | [3] 12.2% | [4] -2.85% | [5] 11% | [6] 2.9%

CC(C)(C)C(=O)O[C@H]1C=C[C@@H](O)[C@@H]2[C@H]1[C@@H]1C=C[C@H]2C1
inactive: [1] 28.1% | [2] 41.6% | [3] 66.8% | [4] 11.6% | [5] 55.9% | [6] 53.5%

Nc1nc(N)c(-c2ccc(Cl)c(Cl)c2)c(COc2cccc3ccccc23)n1
active: [1] 98.7% | [2] 99% | [3] 99.2% | [4] 96.5% | [5] 98.1% | [6] 98.7%

CN(CN(C)/N=C/c1ccc(Cl)cc1)/N=C/c1ccc(Cl)cc1
inactive: [1] 1.05% | [2] 11.6% | [3] 7.95% | [4] 12.8% | [5] -4.8% | [6] 10.1%

CC(C)(C)C1CCC2c3c([nH]c4ccccc34)C3C(=O)N(c4ccc(C#N)cc4)C(=O)C3C2C1 (stereo unspecified)
inactive: [1] 53.3% | [2] 50.2% | [3] 54.9% | [4] 16.9% | [5] 38.6% | [6] 38.8%

COC(=O)C1=C(C(=O)OC)C23CC4CCC2(C(=O)C1O3)C4(C)C (stereo unspecified)
inactive: [1] 36.4% | [2] 18% | [3] 23% | [4] 8.65% | [5] 21.5% | [6] -5.15%

COc1ccc(C(C)=O)cc1
inactive: [1] 34.5% | [2] 18.8% | [3] 30.6% | [4] 37.1% | [5] 29.9% | [6] 18.9%

O=C(OCc1ccccc1)C1CCCN1C(=O)C(CSC(c1ccccc1)(c1ccccc1)c1ccccc1)NC(c1ccccc1)(c1ccccc1)c1ccccc1 (stereo unspecified)
inactive: [1] -5.5% | [2] -1.35% | [3] -0.8% | [4] -11.3% | [5] -7.55% | [6] 24.6%

OC1(c2ccccc2)c2ccccc2Oc2cc(Cl)ccc21 (stereo unspecified)
inactive: [1] 9.4% | [2] -0.85% | [3] 2.8% | [4] 10.3% | [5] 2.15% | [6] 45.8%

O=C(O)/C(Cl)=C(\Cl)C(=O)NC1C2CC3CC(C2)CC1C3 (stereo unspecified)
inactive: [1] 14.4% | [2] 10.3% | [3] 13.8% | [4] 28.8% | [5] 3.6% | [6] 19.6%

O=S1(=O)NC2CCC3NS(=O)(=O)NC4CCC(N1)N4S(=O)(=O)N23 (stereo unspecified)
inactive: [1] -3.75% | [2] -17.4% | [3] -4.1% | [4] 6.6% | [5] -0.55% | [6] -8.25%

CN(C)c1ccc(/C(=N\O)c2cc[n+](C)cc2)cc1
inactive: [1] -28.6% | [2] -23.4% | [3] -13.2% | [4] -34.5% | [5] -0.6% | [6] 0.85%

CS(=O)(=O)CC(O)c1ccccc1 (stereo unspecified)
inactive: [1] 4.8% | [2] -3.2% | [3] 2.95% | [4] -12.7% | [5] 6.65% | [6] -21.4%

COc1cc2c(cc1OC)C[N+]1(C)CCc3cc(OC)c(OC)cc3C1C2 (stereo unspecified)
inactive: [1] -16% | [2] -30.9% | [3] -9.9% | [4] 9.1% | [5] -8% | [6] -5.55%

COc1cc(/C=N/NC(=O)N/N=C/c2cc(OC)c(OC)c(OC)c2)cc(OC)c1OC
inactive: [1] -37.9% | [2] -4.8% | [3] -11.1% | [4] 10.9% | [5] 0.95% | [6] 6.4%

c1ccc(CN(CCNc2ccccc2)c2ccccc2)cc1
inactive: [1] 13.2% | [2] 48.4% | [3] 46.2% | [4] 5.1% | [5] 50.6% | [6] 3.7%
